Source: PubChem BioAssay
KCNH2 3.1 inh: inhibitors of human KCNH2 3.1 potassium channel isoform. hit rate 0.95% among 340,000. U2OS KCNH2 3.1, thallium flux FluxOr; hits give low values. activity change, % (tested at about 1.8 µM). AID 720553;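 active = maximum activity change below -70%; inconclusive = maximum activity change from -70% to -50%; inactive = maximum activity change above -50%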;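 note: thallium influx rate constant from kinetic fluorescence after stimulation buffer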
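Kinetic fluorescence (2 min after stimulation buffer) measures Tl+ influx through KCNH2 3.1 expressed by viral transduction in U2OS cells; the rate constant is normalized against DMSO controls serving as positive and negative references.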
GCN5L2 inh: inhibitors of human GCN5L2 histone acetyltransferase | GCN5L2 HAT assay, ThioGlo1 CoA-SH fluorescence | Potency, µM (series often up to 58.9 µM), for inactives: at the highest dose activity change, negative = inhibition, usual class: inhibitors | Q92830 | hit rate 0.21% among 390,000; note: potency is the fitted concentration of half-maximal effect
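qHTS, 1536-well. 20nM enzyme, pH 7.5 HEPES/EDTA/Tween-20 buffer; 15 min compound preinc., RT. Start: 75uM H3(1-25), 70uM AcCoA, 50uM ThioGlo1. Read Ex340/Em540 at t=0 (autofluorescence flag) and t=20 min.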
KCNH2 WT inh: KCNH2 (human, wildtype) channel inhibition | Q12809 | hit rate 0.37% among 340,000 | U2OS, BacMam KCNH2, thallium flux FluxOr; hits give low values | activity change, % at 1.84 µM;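 active = maximum activity change below -70%; inconclusive = maximum activity change between -70% and -50%; inactive = maximum activity change above -50%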
Target sequence (Q12809 whole entry, looked up): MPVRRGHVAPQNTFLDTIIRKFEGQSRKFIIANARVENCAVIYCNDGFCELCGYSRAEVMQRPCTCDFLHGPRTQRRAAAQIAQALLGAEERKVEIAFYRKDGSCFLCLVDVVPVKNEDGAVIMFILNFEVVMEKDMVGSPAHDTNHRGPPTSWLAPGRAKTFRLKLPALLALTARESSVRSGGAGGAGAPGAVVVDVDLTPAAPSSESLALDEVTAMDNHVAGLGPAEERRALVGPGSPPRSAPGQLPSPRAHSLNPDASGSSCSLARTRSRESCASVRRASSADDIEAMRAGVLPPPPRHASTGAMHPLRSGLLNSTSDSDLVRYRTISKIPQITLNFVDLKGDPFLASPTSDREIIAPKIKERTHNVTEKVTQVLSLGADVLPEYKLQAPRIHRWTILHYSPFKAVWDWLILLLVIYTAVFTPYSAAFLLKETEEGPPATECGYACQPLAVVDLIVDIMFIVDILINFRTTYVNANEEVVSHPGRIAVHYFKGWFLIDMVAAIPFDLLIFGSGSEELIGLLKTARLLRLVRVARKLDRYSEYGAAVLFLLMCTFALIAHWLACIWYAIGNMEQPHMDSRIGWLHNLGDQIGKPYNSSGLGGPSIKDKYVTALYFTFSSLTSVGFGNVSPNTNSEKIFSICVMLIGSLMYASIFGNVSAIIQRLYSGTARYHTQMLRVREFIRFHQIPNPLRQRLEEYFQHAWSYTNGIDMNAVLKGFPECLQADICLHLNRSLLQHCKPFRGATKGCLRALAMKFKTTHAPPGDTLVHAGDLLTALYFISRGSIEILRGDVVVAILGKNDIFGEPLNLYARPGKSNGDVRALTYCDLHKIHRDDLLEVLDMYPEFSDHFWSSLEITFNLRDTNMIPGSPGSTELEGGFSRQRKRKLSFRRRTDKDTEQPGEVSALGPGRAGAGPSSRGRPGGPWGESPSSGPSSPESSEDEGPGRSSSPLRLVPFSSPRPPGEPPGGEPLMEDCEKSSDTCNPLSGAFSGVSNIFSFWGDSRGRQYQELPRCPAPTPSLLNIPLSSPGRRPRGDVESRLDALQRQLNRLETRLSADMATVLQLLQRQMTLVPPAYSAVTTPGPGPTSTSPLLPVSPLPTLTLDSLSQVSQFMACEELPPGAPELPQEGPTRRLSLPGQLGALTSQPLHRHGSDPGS
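U2OS cells transduced with wild-type KCNH2 virus are loaded with FluxOr dye for 45 min, and thallium flux is measured in kinetic reads before and after stimulation buffer. Rate constants are normalized to DMSO controls.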
PGK inhibitor: blocks T. brucei phosphoglycerate kinase. P07378. PGK/GAPDH coupled, Kinase-Glo luminescence, 60 min. Potency, µM (doses to about 57.5 µM), for inactives: at the top dose activity change, negative = inhibition, hits mostly inhibitors. hit rate 0.043% among 380,000; note: potency is the fitted concentration of half-maximal effect; nearly all actives have a fitted effect of over 60% in size
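Recombinant glycosomal PGK reaction used 1,3-bisphosphoglycerate generated in-well by GAPDH (100nM final) in 100mM TEA pH 7.6, 5mM MgCl2, 0.01% Tween-20. After 60 minutes at room temperature, ATP was read by Kinase-Glo Plus luminescence end-point.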
Pin1 inh: inhibitors of human Pin1. Q13526. Pin1 FP peptide displacement, HiFluor488, 10 min. Potency, µM (highest dose often 115 µM), without a hit: top-dose activity, negative = inhibition, most hits filed as inhibitors. hit rate 0.009% among 390,000. AID 504891; active = well fitted inhibition curve with a large enough effect in the polarisation, with a control signal flat, not every such curve was filed as active; inconclusive = small, poorly fitted or top-dose-only effect, or effect the other way, or a change in a side signal; inactive = no such curve, though single readings can be large or run the other way; the % refers to the polarisation; note: potency is the fitted concentration of half-maximal effect
RGS4 inhibitor: blocks human RGS4-accelerated GTP hydrolysis; AID 504845; Potency, µM (top dose mostly 114 µM), without a hit: at the top dose activity change, negative = inhibition, hits mostly inhibitors; Transcreener GDP fluorescence polarization, RGS4-accelerated GTP hydrolysis; hit rate 0.039% among 390,000; P49798; note: potency is the fitted concentration of half-maximal effect; nearly all actives have a fitted effect of over 75% in size
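MLSMR compounds (23 nl, pin-transferred) preincubated 10 min at room temperature with a 500nM (2x) first reagent, then RGS4 at 900nM (2x) plus Transcreener GDP mix added; fluorescence polarization (620/688 nm) read before and after 90 min at 30 °C.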
* marks the source's active call; other numbers are inactive results; i = inactive; ? = inconclusive; / = no result shown; ! = repeats disagree; [ ] = another dose, or the depositor's remark. This is a sample that favours compounds with a hit; in the whole collection about 1.2% have one here. Unless noted, calls come from the whole dose curve; as a rule, active = well fitted curve in the direction sought with a large enough effect; inconclusive = small, poorly fitted or top-dose-only effect, or another doubt; inactive = no such curve, though single readings can be large; an effect the other way counts as inactive or inconclusive. % is set by controls: 0 for no effect and ±100 for the full control effect.

SMILES	KCNH2 3.1 inh	GCN5L2 inh	KCNH2 WT inh	PGK inhibitor	Pin1 inh	RGS4 inhibitor
O=C(O)C1Nc2c(C(=O)N3CCOCC3)cccc2C2C=CCC12 (configuration not stated)	-1	-4%	-30	?	?	-28%
Cc1cc(Oc2ccc(C(C)(C)C)cc2)nc(N2CCOCC2)n1	2	-2%	5	-5%	-1%	-11%
Cc1cc(NC(=O)c2cc(-c3ccc(C)s3)nc3ccccc23)no1	-11	28µM*	-3	-10%	30%	7%
Cc1onc(-c2ccc(Br)cc2)c1C(=O)Nc1ccc(Br)cc1F	/	-2%	/	1%	5%	1%
CCCN1CCC(=O)N([C@H](CSc2ccc(OC)cc2)Cc2ccccc2)CC1	-101*	-4%	7	-2%	-1%	4%
Cc1ccc(NC(=O)C(C)OC(=O)/C=C/c2ccccc2)cc1 (configuration not stated)	0	-3%	-22	4%	0%	22%
CCOC(=O)C1=C(C)NC(C)=C(C(=O)OCC)C1/C=C/c1ccccc1	0	-10%	7	i	0%	19%
Cn1nc(-c2ccccc2)c(C(=O)Nc2ccc(Cl)cc2)c1Cl	-4	-8%	-11	8%	-8%	5%
CC(C)(C)c1cc(/C=C(\C#N)C(N)=S)cc(C(C)(C)C)c1O	/	-11%	/	/	/	11µM*
Cc1cc([N+](=O)[O-])ccc1NC(=O)CN1CCN(Cc2ccccc2)CC1	-81*	-1%	-6	-2%	-1%	2%
OCCN1CCN(c2ncnc3ccc(Br)cc23)CC1	21	-10%	10	-2%	1%	0%
COc1cccc(-c2cc(C(F)(F)F)nc(-n3nc(C)c(Br)c3C)n2)c1	/	-9%	/	i	1%	-17%
Nc1ncnc2c1ncn2[C@@H]1O[C@H](COP(=O)(O)OP(=O)(O)OP(=O)(O)OP(=O)(O)OC[C@@H]2O[C@H](n3cnc4c(N)ncnc43)[C@@H](O)[C@H]2O)[C@@H](O)[C@H]1O	/	-13%	/	/	/	3µM*
COc1ccc(C2CC(c3ccc(Br)cc3)=NN2C(=O)CN2CCCC2)cc1 (configuration not stated)	-83*	-6%	27	-2%	4%	-1%
Cc1ccc(NC(=O)C(Cc2ccccc2)n2cccc2)c(C)c1 (configuration not stated)	/	-6%	/	i	-1%	20%
CCN1C(Nc2ccccc2)=NC[C@@H]1Cc1ccccc1	-109*	2%	-15	10%	-1%	-5%
CCOc1ccc(CN2CCN(Cc3[nH]c4ccc(OC)cc4c3C)CC2CCO)cc1 (configuration not stated)	-107*	-2%	-73*	7%	-1%	-3%
CCOc1ccc(C(=O)N2CCN(c3ccccc3)CC2)cc1OCC	-4	-13%	10	-12%	-5%	11%
O=C(O)CC/C=C\CC[C@@H]1[C@@H](N2CCCCC2)[C@@H](O)C[C@@H]1OCc1ccc(-c2ccccc2)cc1	/	-15%	/	/	/	/
CCC(CC)C(=O)Nc1cccc(SC)c1	/	0%	/	/	/	/
COc1ccc(/C=C/C2=CCN(Cc3ccc(OC)cc3)CC2)cc1	-79*	-10%	-33	-2%	10%	24%
O=C(COC(=O)COc1cccc(Br)c1)Nc1c(Cl)cccc1Cl	5	-3%	-189*	-2%	0%	2%
Nc1ccc(CSc2ccc(Cl)cc2)c(Cl)c1	-102*	/	12	0%	4%	0%
COc1cc(/C=C(\C#N)C(=O)Nc2cccc(C(=O)O)c2)ccc1OCc1ccc(Cl)cc1	-12	-26%	-92*	?	/	-9%
COc1ccc2c(c1)C(=O)CCC2c1ccccc1 (configuration not stated)	-120*	2%	8	-1%	1%	-18%
SMILES	KCNH2 3.1 inh	GCN5L2 inh	KCNH2 WT inh	PGK inhibitor	Pin1 inh	RGS4 inhibitor
CCc1ccc(-n2nc(C)c3c(C(=O)Nc4cc(C)c(Cl)cc4OC)cc(C)nc32)cc1	/	-20%	/	0%	3%	-10%
Cc1ccc(-c2cc(C(=O)NN=C3CCCC3)c3ccccc3n2)cc1	16	-19%	-197*	-1%	-5%	-30%
COCCn1c(=O)cnc2cnc(Oc3ccccc3)nc21	/	-10%	/	/	/	/
CCOC(=O)c1noc2nc(C)n(Cc3cccc(C#N)c3)c(=O)c12	/	-6%	/	1%	-1%	4%
O=C(COC(=O)c1ccc(Cl)c(S(=O)(=O)N2CCN(c3ccc(F)cc3)CC2)c1)Nc1cccc(Cl)c1	-82*	-7%	-16	-1%	32%	12%
Cc1ccccc1CNC(=O)C1CCCN(c2nnc(C)c3c(C)n(-c4ccccc4)nc23)C1 (configuration not stated)	-71*	-6%	16	-5%	?	18%
CCCCNC(=O)COC(=O)c1c2c(nc3ccccc13)/C(=C/c1cccs1)CC2	-11	-19%	2	4%	?	-47%
O=C(/C=C/c1ccc(Cl)c([N+](=O)[O-])c1)Nc1ccc(NC(=O)c2ccco2)cc1	-119*	0%	-36	4%	-1%	11%
Nc1c(S(=O)(=O)O)cc(NC(=O)c2ccccc2)c2c1C(=O)c1ccccc1C2=O	-42	-17%	2	/	/	?
Nc1nc(CN2CCN(c3ccccn3)CC2)nc(Nc2ccc(Cl)cc2)n1	-21	-11%	-104*	i	1%	36%
O=C(OCC#CCSc1nnc(-c2ccc(F)cc2)o1)c1ccc(F)cc1	/	/	/	/	5%	/
O=[N+]([O-])c1ccc2c(c1)S(=O)(=O)C=C2	/	?	/	/	/	21µM*
O=C(CN1CCN(Cc2ccccc2Cl)CC1)N=Nc1c(O)[nH]c2ccccc12	-7	-3%	-3	2%	-1%	5%
O=C(O)c1cc(-c2ccc(/C=C3\NC(=O)N(c4ccc(Cl)cc4)C3=O)o2)ccc1Cl	-11	-6%	1	32µM*	?	-17%
O=C(c1cc([N+](=O)[O-])ccc1N1CCOCC1)N1CCN(c2ccc([N+](=O)[O-])cc2)CC1	-106*	-13%	-125*	i	13%	-38%
CCN(CC1CCCN(CCc2cccc(F)c2)C1)C(=O)c1cc2ccccc2o1 (configuration not stated)	-75*	-4%	-24	-3%	-7%	3%
